Only some compounds are listed: those with a hit (about 3.2% of all), similar ones and a draw of the others.
p53 reactivator: restores transcriptional activity of mutant p53 | Potency, µM (highest dose often 92.2 µM), inactives show at the top dose activity change, positive = activation, actives largely listed as activators | AID 504706 | hit rate 0.063% among 320,000 | H1299 p53-A138V BP100-luciferase reporter, luminescence, 24 h; also: potency is read from the fitted curve at half-maximal effect; % of control where 0% means no effect; nearly all actives have a fitted effect of over 45% in size
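p53-null H1299 cells stably carrying temperature-sensitive p53-A138V and a BP100-luciferase reporter were pinned with compounds (4-point, 1:5 series) and held 24 hrs at 37 deg C. Luminescence was read 10 min after detection reagent.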
Nrf2 ARE act: Nrf2 pathway activation | hit rate 0.31% among 410,000 | Potency, µM (titrated, usually from 46.1 µM), inactives show at the top dose activation, usual class: activators | AREc32 ARE-luciferase reporter (MCF7-derived line), luminescence, 24 h; also: potency is read from the fitted curve at half-maximal effect; % of control where 0% means no effect; nearly all actives have a fitted effect of over 65% in size
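AREc32_Fluc, 1000 cells/well, OPTI-MEM + 5% FBS, o/n 37 deg C 5% CO2; 23 nL cpd by pin tool, 24 hr; Steady-Glo 30 min RT, luminescence.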
IL2 activator: IL-2 activation; activation, % (series mostly up to about 46 µM); hit rate 0.065% among 360,000; IL-2 activation reporter assay, cell-based qHTS; stimulated with anti-CD3/CD4/CD28 beads; in transgenic mouse T cells; in the data active = activation above about 50%; inconclusive = mostly about 30% to 49%; also: 0% is about no effect
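Readout: EGFP and DsRed signals by fluorescent plate cytometry. Unstimulated transgenic mouse T cells received compound 60 min before antibody-bead stimulation, then incubated 18 h at 37 degrees C.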
BRCA1 expr act: activators of BRCA1 expression. AID 624202. Potency, µM (highest dose often 46.1 µM), inactives show top-dose activation, usual class: activators. hit rate 1.1% among 380,000. MCF7-BRCA1-FFLuc reporter, luminescence, 48 h; response scale: scaled: vehicle 0%, 10 µM genistein 100%; also: potency is read from the fitted curve at half-maximal effect; nearly all actives have a fitted effect of over 80% in size
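Cells: MCF7-BRCA1-FFLuc, 2000/well. Exposure: 48 h, 37 °C, 5% CO2. Read: luminescence, 15 min post-substrate. Controls: genistein 10 microM (maximal activation), DMSO (neutral).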
Nrf2 inh: inhibitors of Nrf2 signaling; A549 ARE-Fluc reporter, luciferase luminescence, 18-24 h; Potency, µM (series often up to 46 µM), without a hit: at the highest dose activity change, negative = inhibition, actives largely listed as inhibitors; hit rate 2.1% among 360,000; AID 504444; also: potency is read from the fitted curve at half-maximal effect; % is scaled to controls: 0 for no effect and ±100 for the full control effect; nearly all actives have a fitted effect of over 60% in size
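Cells were seeded and rested 2 h, then exposed to compounds for 18-24 h. CellTiter-Fluor was read first as a viability measure. BugLite was added 15 min before the final luminescent read of ARE-luciferase activity in A549 cells.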
A549 viability: A549 cytotoxicity, counter-screen for Nrf2 inhibitors. A549 ARE-Fluc cells, CellTiter-Fluor viability, 18-24 h. Potency, µM (titrated, usually from 46 µM), for the others: top-dose activity change, negative = cytotoxicity, most hits filed as inhibitors. hit rate 0.16% among 390,000; also: potency is read from the fitted curve at half-maximal effect; % is scaled to controls: 0 for no effect and ±100 for the full control effect
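A549 ARE-Fluc cells in 5% FBS OPTI-MEM, 5000 cells/well, rested 2 h then exposed to compounds in concentration-response for 18-24 h at 37 °C. Viability by CellTiter-Fluor fluorescence (Ex 405/Em 525) after 30 min; luciferase luminescence (BugLite, 15 min, RT) read afterwards.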
An asterisk follows results filed as active. Unless noted, calls follow the shape of the dose curve; as a rule, active = well fitted curve in the direction sought with a large enough effect; inconclusive = small, poorly fitted or top-dose-only effect, or another doubt; inactive = no such curve, though single readings can be large; an effect the other way counts as inactive or inconclusive.

For CCC(=O)c1cn(CC(=O)Nc2c(C)cccc2C)c2ccccc12 the results were Nrf2 ARE act 0.0%, IL2 activator 0.2, BRCA1 expr act 0.0%, Nrf2 inh 5.0% and A549 viability -0.1%.
For COc1cccc(-c2nc3ccccc3c(=O)o2)c1 the results were p53 reactivator inconclusive, Nrf2 ARE act 0.0%, IL2 activator -1.4, BRCA1 expr act 40.0%, Nrf2 inh 7.7% and A549 viability -23.2%.
`O=C(CCCc1ccccc1)Nc1cccc([N+](=O)[O-])c1` gave p53 reactivator 16.3%, Nrf2 ARE act inconclusive, IL2 activator 2.2, BRCA1 expr act 12.6µM*, Nrf2 inh inconclusive and A549 viability 0.0%.
`Cn1nc(-c2cccnc2)nc2c(=O)n(C)c(=O)nc1-2` gave BRCA1 expr act -79.7%, Nrf2 inh 7.31µM* and A549 viability 6.51µM*.
For CCOc1ccccc1NS(=O)(=O)c1ccc(N2CCCCS2(=O)=O)cc1 the results were Nrf2 ARE act -0.3% and A549 viability 11.0%.
`CCc1cc2c3c([nH]c2cc1S(=O)(=O)N1CCC2(CC1)OCCO2)CCCC3=O` gave p53 reactivator -6.1%, Nrf2 ARE act -0.4%, IL2 activator 2.9, BRCA1 expr act -28.7%, Nrf2 inh inconclusive and A549 viability -0.6%.
Screening CCOc1ccc(CNC(=O)C2CCN(c3nnc(-n4c(C)ccc4C)s3)CC2)cc1 returned Nrf2 ARE act 6.3%, Nrf2 inh 14.6µM* and A549 viability 1.8%.
For CCc1cccc(C)c1NC(=O)CSc1nnc(-c2cc3cc(Br)ccc3o2)n1CC the results were p53 reactivator -6.6%, Nrf2 ARE act -0.5%, IL2 activator 0.4, BRCA1 expr act -45.2%, Nrf2 inh 16.4µM* and A549 viability inconclusive.
Screening CN(C(=O)c1cc(-c2ccccc2)on1)C1CCCCC1 returned p53 reactivator inconclusive, Nrf2 ARE act -0.5%, IL2 activator -0.4, BRCA1 expr act 1.58µM*, Nrf2 inh inconclusive and A549 viability -2.4%.
Screening Cc1csc(SCC(=O)Nc2nc(-c3ccccc3)cs2)n1 returned p53 reactivator inconclusive, Nrf2 ARE act 4.2%, IL2 activator -1.1, BRCA1 expr act 63.5% and A549 viability -0.8%.
`COc1ccc(NC(=O)COc2ccc(-c3nn(C)c(=O)c4ccccc34)cc2)cc1` gave p53 reactivator -5.2%, Nrf2 ARE act -0.4%, IL2 activator -0.5, BRCA1 expr act -11.3%, Nrf2 inh -22.1% and A549 viability 0.2%.
For Cc1ccc2oc(C(=O)Nc3nc(-c4ccc(F)cc4)ns3)c(C)c2c1 the results were Nrf2 ARE act 5.9%, Nrf2 inh 4.4% and A549 viability 5.9%.
For CC1(C)OC(=O)C2(Cc3ccc(Cl)cc3N3CCCCC32)C(=O)O1 (configuration not stated) the results were BRCA1 expr act -2.6%, Nrf2 inh 0.4% and A549 viability -4.1%.
O=C(Nc1nc(-c2ccc(Cl)cc2)cs1)C1CCCO1 (configuration not stated) was read as p53 reactivator -3.6%, Nrf2 ARE act 4.3%, IL2 activator -0.8, BRCA1 expr act 6.31µM*, Nrf2 inh 8.0% and A549 viability 2.2%.
Screening CCOC(=O)c1c(C)oc2c1c(C=NC1CCS(=O)(=O)C1)c(O)c1ccccc12 (configuration not stated) returned p53 reactivator 0.1%, Nrf2 ARE act 0.3%, IL2 activator 0.4, BRCA1 expr act -33.2%, Nrf2 inh -8.8% and A549 viability -9.3%.
Screening Cc1ccc(NC(=O)c2ccc3c(c2)NC(=O)c2ccccc2S3)cc1 returned Nrf2 ARE act 4.4%, Nrf2 inh 16.4µM* and A549 viability inconclusive.
`Cc1cccc(-c2nnc(SCC(=O)N3CCCC3)o2)c1` gave p53 reactivator 21.7%, Nrf2 ARE act 0.2%, IL2 activator 1.0, BRCA1 expr act 7.08µM*, Nrf2 inh inconclusive and A549 viability -5.8%.
`N#Cc1ccc(OCC(=O)N2CCN(S(=O)(=O)c3ccc(Cl)s3)CC2)cc1` gave p53 reactivator -7.5%, Nrf2 ARE act -0.3%, IL2 activator -0.6, BRCA1 expr act -23.1%, Nrf2 inh 23.1µM* and A549 viability -11.6%.
`Cc1ccc(NC(=O)CN2C(=O)c3cccnc3Oc3ccc(Cl)cc32)cc1` gave Nrf2 ARE act 3.3%, Nrf2 inh inconclusive and A549 viability -15.1%.
For CC(C)Cn1c(=O)c2ccccc2n2c(CCC(=O)Nc3cccc(Cl)c3)nnc12 the results were Nrf2 ARE act -1.3%, Nrf2 inh 7.2% and A549 viability -0.5%.
CN(C(=O)CSc1ncnc2sccc12)C1CCCCC1 was read as p53 reactivator inconclusive, Nrf2 ARE act 18.4%, IL2 activator -2.8, BRCA1 expr act 3.98µM*, Nrf2 inh inconclusive and A549 viability -0.1%.
Screening COC(=O)C(NC(=O)CCc1c(C)nc2c(-c3ccccc3)c(C)nn2c1C)C(C)C (configuration not stated) returned Nrf2 ARE act 2.5%, BRCA1 expr act 13.2%, Nrf2 inh -11.3% and A549 viability 2.7%.
For Cc1ccc(Nc2nc3nonc3nc2Nc2cccc(C(F)(F)F)c2)cc1Cl the results were Nrf2 ARE act -1.6%, Nrf2 inh 3.26µM* and A549 viability 7.31µM*.
For O=C1/C(=C\c2ccc(Cl)c(Cl)c2)CN(C(=O)CCN2CCOCC2)C/C1=C/c1ccc(Cl)c(Cl)c1 the results were Nrf2 ARE act inconclusive, IL2 activator -6.6, BRCA1 expr act -86.3%, Nrf2 inh inconclusive and A549 viability 20.6µM*.
CCOC(=O)c1cnc2ccc(OC)cc2c1NCCc1ccc(OC)c(OC)c1 was read as p53 reactivator 2.6%, Nrf2 ARE act 0.1%, IL2 activator -0.1, BRCA1 expr act -7.5%, Nrf2 inh 16.4µM* and A549 viability inconclusive.
For CCn1nc(-c2ccccc2C)nc2c(=O)n(C)c(=O)nc1-2 the results were BRCA1 expr act -77.9%, Nrf2 inh 2.5% and A549 viability 23.1µM*.
Screening O=C1c2oc3ccccc3c(=O)c2C(c2cccc(O)c2)N1Cc1ccc(F)cc1 (configuration not stated) returned Nrf2 ARE act 5.5%, Nrf2 inh -1.7% and A549 viability 2.2%.
`CCn1c(=NC(=O)CCS(=O)(=O)c2ccccc2)sc2cccc(OC)c21` gave p53 reactivator -6.8%, Nrf2 ARE act 6.7%, IL2 activator -1.2, BRCA1 expr act -39.3%, Nrf2 inh inconclusive and A549 viability -22.9%.
